Compound activity deposited in PubChem by Broad Institute.
ROS inducer: ROS inducers in U2OS cancer cells, primary screen, cell-based, H2DCF-DA fluorescence | U2OS ROS induction | hit rate 2% among 46,000 | ROS induction (% of piperlongumine), % at 10 µM; in the data active = ROS induction above about 79%, passing the limit was not always enough
Numbers stand for hits. The full list was thinned out, with hits kept by preference.

Screening CCc1ccccc1NC(=O)C(Cc1ccccc1)N1C(=O)c2ccccc2C1=O (stereo not given) returned ROS inducer inactive.
`O=C(NCc1ccccc1)C1CCCN(S(=O)(=O)N2CCCCCC2)C1` (stereo not given) gave ROS inducer inactive.
Screening C[C@H](CO)N1C[C@H](C)[C@@H](CN(C)C(=O)Nc2ccc(C(C)(C)C)cc2)OCc2cnnn2CCCC1=O returned ROS inducer inactive.
C[C@H]1CN([C@@H](C)CO)C(=O)c2cccc(NC(=O)Nc3ccc4c(c3)OCO4)c2O[C@@H]1CN(C)Cc1ccc(C(F)(F)F)cc1 was read as ROS inducer inactive.
For CCOC(=O)C1(O)c2ccccc2NC(=O)N1C (stereo not given) the results were ROS inducer inactive.
For Cc1ccc(OCC(=O)Oc2ccc(C)cc2)cc1 the results were ROS inducer inactive.
For COc1ccc(C#Cc2ccc3c(c2)[C@]2(C(=O)N3)[C@H](c3ccc(OCCO)cc3)N3[C@H](c4ccccc4)[C@H](c4ccccc4)OC(=O)[C@H]3[C@@H]2C(=O)N2CCN(c3ncccn3)CC2)cc1 the results were ROS inducer inactive.
Screening C=C(C)C(=O)OCCc1ccc(O)c(-n2nc3ccccc3n2)c1 returned ROS inducer inactive.
O=C1O[C@@H](c2ccccc2)[C@@H](c2ccccc2)N2[C@@H](c3ccc(OCCO)cc3)[C@]3(C(=O)Nc4ccccc43)[C@@H](C(=O)N3CCN(c4ncccn4)CC3)[C@H]12 was read as ROS inducer 97.
For COc1ccc(NC(=O)Nc2ccc3c(c2)C(=O)N([C@H](C)CO)C[C@H](C)[C@H](CN(C)C(=O)Nc2ccccc2)OCCCC[C@@H](C)O3)cc1 the results were ROS inducer inactive.
CCC(=O)Nc1ccc(C#N)cc1 was read as ROS inducer inactive.
For C=CCN1C(=O)[C@@]2(O[C@@H](CCn3cc(CCO)nn3)[C@H]([Si](C)(C)c3ccc(OC)cc3)[C@H]2C)c2cc(N3C(=O)c4cccc5cccc3c45)ccc21 the results were ROS inducer 90.
For C=CCN1C(C(=O)c2ccccc2)=C(OC(=O)c2ccccc2)c2ccccc2S1(=O)=O the results were ROS inducer inactive.
`CCC(=O)Nc1sc(Cc2ccccc2)c(C)c1C(=O)OC` gave ROS inducer inactive.
`COc1cccc(CN(C)C[C@H]2OCc3cnnn3CCCC(=O)N([C@H](C)CO)C[C@H]2C)c1` gave ROS inducer inactive.
For C[C@H](CO)N1C[C@H](C)[C@H](CN(C)C(=O)Nc2ccc3c(c2)OCO3)Oc2ccc(NS(C)(=O)=O)cc2CC1=O the results were ROS inducer 123.
For COc1ccc(NC(=O)CSc2nc3scc(C)c3c(=O)[nH]2)cc1 the results were ROS inducer 91.
`Cn1cccc1Cc1nnc(SCC(=O)Nc2ccccc2C(F)(F)F)n1-c1ccc(F)cc1` gave ROS inducer inactive.
`O=C(Sc1ccc(Cl)cc1)c1ccco1` gave ROS inducer inactive.
`C[C@@H]1CN([C@@H](C)CO)C(=O)c2cccc(NS(=O)(=O)c3cn(C)cn3)c2O[C@H]1CN(C)Cc1ccc2c(c1)OCO2` gave ROS inducer 86.
Screening COc1ccc2c(C)c(CC(C)O)c(=O)oc2c1 (stereo not given) returned ROS inducer inactive.
COc1c(O[C@@H]2O[C@H](CO)[C@@H](O)[C@H](O)[C@H]2O)cc2oc(-c3ccc(O)cc3)cc(=O)c2c1O was read as ROS inducer inactive.
`COC(=O)c1ccccc1NC(=O)COc1ccc([N+](=O)[O-])c(C)c1` gave ROS inducer 137.9.
Screening Nc1ccc(S(=O)(=O)NCCC2=CCCCC2)cc1 returned ROS inducer inactive.
For C[C@@H]1CN([C@H](C)CO)C(=O)Cc2cc(NS(=O)(=O)c3ccc(F)cc3)ccc2O[C@@H]1CN(C)Cc1ccc2c(c1)OCO2 the results were ROS inducer inactive.
For CCc1ccc(CNC(=O)CN2C(=O)CSc3ncccc32)cc1 the results were ROS inducer inactive.
Cc1nc2c(=O)oc3ccccc3c2n1-c1ccccc1 was read as ROS inducer inactive.
COc1ccc(C2=NN(S(C)(=O)=O)C(c3ccc(C)cc3)C2)cc1 (stereo not given) was read as ROS inducer inactive.
For C[C@@H]1CCCCO[C@@H](CN(C)Cc2ccccc2)[C@@H](C)CN([C@H](C)CO)C(=O)c2cc(NC(=O)c3ccccc3)ccc2O1 the results were ROS inducer 184.
`COc1ccc(-n2c(N)c(-c3nc4ccccc4s3)c3nc(C#N)c(C#N)nc32)cc1` gave ROS inducer 153.
Screening C[C@H](CO)N1C[C@H](C)[C@H](CN(C)Cc2ccccc2)Oc2ccc(NC(=O)Nc3cccc4ccccc34)cc2CC1=O returned ROS inducer inactive.
COc1ccc(OC)c(NC(=O)CSc2nc(-c3ccccc3)nc3c2COC(C)(C)C3)c1 was read as ROS inducer 77.
`O=C(Nc1ccc(-c2cn3c(n2)SCC3)cc1)c1ccc2nonc2c1` gave ROS inducer inactive.
For CCCc1cc(=O)[nH]c(/N=C(\N)Nc2cccc(C)c2)n1 the results were ROS inducer inactive.
For CCOc1cc(S(=O)(=O)NCc2ccco2)c(C)cc1C the results were ROS inducer inactive.
For COCCOC(=O)N1C(=O)[C@@]2(c3cc(C#Cc4ccc(OC)cc4)ccc31)[C@H](C(N)=O)[C@H]1C(=O)O[C@H](c3ccccc3)[C@H](c3ccccc3)N1[C@@H]2c1ccccc1OCCO the results were ROS inducer inactive.
Screening O=C1C(C=NCCc2c[nH]c3ccccc23)=C(O)c2ccccc21 returned ROS inducer inactive.
Screening CC1(c2ccccc2)OC(=O)C2C3CCCCC3=C3CCCCC3C21 (stereo not given) returned ROS inducer inactive.
Screening C[C@@H]1CN([C@@H](C)CO)C(=O)Cc2cc(NS(=O)(=O)c3cccs3)ccc2O[C@@H]1CN(C)C returned ROS inducer 128.
For O=C(CSc1ncccn1)Nc1ccc(Cl)cc1Cl the results were ROS inducer inactive.
Screening C[C@H](CO)N1C[C@H](C)[C@@H](CN(C)C(=O)Nc2ccc(N3CCCCC3)cc2)OCc2cnnn2CCCC1=O returned ROS inducer inactive.
`COc1ccccc1C(=O)Nc1ccc(CC#N)cc1` gave ROS inducer inactive.
C[C@H](CO)N1C[C@H](C)[C@H](CN(C)Cc2ccccc2)Oc2ccc(NC(=O)NC3CCCCC3)cc2C1=O was read as ROS inducer inactive.
`CC(C)NC(=O)Nc1ccc2c(c1)CC(=O)N([C@@H](C)CO)C[C@@H](C)[C@@H](CN(C)C(=O)Nc1ccc3c(c1)OCO3)O2` gave ROS inducer 111.
For C[C@@H]1CCCCO[C@H](CN(C)C(=O)Nc2ccc(C(F)(F)F)cc2)[C@@H](C)CN([C@H](C)CO)C(=O)c2cc(NS(=O)(=O)c3ccccc3)ccc2O1 the results were ROS inducer inactive.
COC(=O)C(CC#Cc1ccc2c(c1)[C@]1(C(=O)N2)[C@H](C(=O)N2CCN(c3ncccn3)CC2)[C@H]2C(=O)O[C@H](c3ccccc3)[C@H](c3ccccc3)N2[C@@H]1c1ccc(OCCO)cc1)C(=O)OC was read as ROS inducer inactive.
`COc1ccc(-c2csc(-c3ccc(OC)cc3)n2)cc1` gave ROS inducer inactive.
`COc1ccccc1NC(=O)C(NC(=O)c1ccccc1NC(=O)c1ccccc1)C(C)C` (stereo not given) gave ROS inducer 97.5.
Screening O=C1CC(c2csc(-c3ccccc3)n2)C2(CCCCC2)O1 (stereo not given) returned ROS inducer inactive.
